Only some compounds are listed: those with a hit (about 3.6% of all), similar ones and a draw of the others.
D1 ag: Allosteric Agonists of the Human D1 Dopamine Receptor: qHTS | HEK293 T-REx D1 cells, calcium flux, agonist mode | activation, % at 2 µM | 360,000 compounds, 1% hits | AID 504660, 2011; further: 0% is about no effect
Target sequence (P21728 whole entry, looked up): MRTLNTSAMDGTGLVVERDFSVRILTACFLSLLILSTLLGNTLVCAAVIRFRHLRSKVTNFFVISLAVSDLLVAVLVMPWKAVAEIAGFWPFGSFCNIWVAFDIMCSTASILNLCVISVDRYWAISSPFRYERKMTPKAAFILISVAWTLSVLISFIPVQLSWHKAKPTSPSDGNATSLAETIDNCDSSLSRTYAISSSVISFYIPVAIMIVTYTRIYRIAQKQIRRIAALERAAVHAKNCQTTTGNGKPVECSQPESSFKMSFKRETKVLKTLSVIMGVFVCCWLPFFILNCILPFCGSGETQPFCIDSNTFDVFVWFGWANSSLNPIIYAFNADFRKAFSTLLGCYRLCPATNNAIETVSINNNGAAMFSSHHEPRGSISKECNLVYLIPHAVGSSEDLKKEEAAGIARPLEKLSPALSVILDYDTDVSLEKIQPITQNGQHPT
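Inducible HEK293 T-REx D1 cells, force-coupled to calcium signalling, were plated at 4000 cells/well with tetracycline and held overnight at 30 C. After no-wash calcium dye loading, compound-evoked calcium rise over 180 s flagged agonists.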
D1 PAM: Potentiators of Human D1 Dopamine Receptor: qHTS; D(1A) dopamine receptor (Homo sapiens), P21728; HEK293 TREx D1 cells, calcium flux, dopamine EC20 potentiation; potentiation, % at 10 µM; 360,000 compounds, 0.036% hits; in the data active means potentiation above about 30%; further: 0% is about no effect
TRHR enhancer: qHTS for Small Molecule Agonists and Allosteric Enhancers of Human TRH Receptor: Primary Screen for Enhancers; TRHR cells, fluo-8 calcium fluorescence, EC20 TRH enhancement; enhancement, % at 2 µM; 360,000 compounds, 0.66% hits; AID 493056, 2011; in the data active means enhancement above about 30%; further: 0% is about no effect
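TRHR-expressing cells loaded with fluo-8 calcium dye were read kinetically (ex 480/em 530) during compound addition, then stimulated with an EC20 of TRH (10 nM final). Enhancement of the Gq-mediated intracellular calcium response was scored.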
LDHA block: qHTS assay for inhibitors of human lactate dehydrogenase | L-lactate dehydrogenase A chain (Homo sapiens), P00338 | purified LDHA, NADH/diaphorase-resazurin fluorescence; active compounds read low | activity change, % (values are at about 110 or 230 µM) | 480,000 compounds, 0.15% hits | AID 1347041, 2019; in the data active means activity change below about -30%;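 further: plate controls were DMSO wells for no effect and wells without enzyme for full effect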
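Enzyme activity of human lactate dehydrogenase 5 (2 nM; 0.06 mM NADH, 0.2 mM pyruvate, 5 min, RT) is measured via a resazurin/diaphorase fluorescence readout of residual NADH.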
D1 antag: Antagonist of Human D 1 Dopamine Receptor: qHTS; AID 504652, 2011; 360,000 compounds, 3.2% hits; HEK293 TREx D1 cells, calcium flux, dopamine EC80; active compounds read low; D(1A) dopamine receptor (Homo sapiens), P21728; activity change, negative = inhibition, % at 10 µM; in the data active means activity change below about -30%; further: on the % scale 0 is the no-effect control and ±100 the full control effect
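Inducible Hek293 Trex D1 cells (tetracycline, overnight, 30 C). Calcium dye 30–90 min RT. Antagonist mode: EC80 dopamine added after 180 s compound read.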
TRHR ag: qHTS for Small Molecule Agonists and Allosteric Enhancers of Human TRH Receptor: Primary Screen for Agonists | Thyrotropin-releasing hormone receptor (Homo sapiens), P34981 | TRHR cells, calcium flux fluo-8, FDSS agonist mode | activation, % at 2 µM | 360,000 compounds, 0.18% hits; further: 0% is about no effect
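TRHR-expressing cells loaded with fluo-8 calcium dye; 23 nL library compound pin-transferred, kinetic FDSS fluorescence (Ex 480/Em 530) recorded about 180 s for agonist-induced calcium release, before a 10 nM TRH EC20 addition for potentiator mode.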
* = called active by the depositor; . = no result shown. Unless noted, no stated cut-off is given here; in the data, active means activation above about 30%; inactive means the rest.

SMILES | D1 ag | D1 PAM | TRHR enhancer | LDHA block | D1 antag | TRHR ag
CN(c1ccc(C(=O)N2CCOCC2)cc1)S(=O)(=O)c1ccc(Cl)cc1 | 6 | -1 | -4 | -10 | -7 | 0
Cc1ccc(S(=O)(=O)N2CCN(C(=O)CCCOc3cccc(C)c3)CC2)cc1 | 1 | 0 | 1 | -2 | -39* | -1
CCCN(CCC)S(=O)(=O)c1ccc(NC(=O)Cc2cccs2)cc1 | 12 | 1 | 7 | 4 | -13 | 1
CCCCCCCCCSCc1ccc(C(=O)O)o1 | . | . | . | 9 | . | .
CCN(C(=O)Cc1noc2ccccc12)c1ccc(OC)cc1 | . | . | . | 11 | . | .
N#Cc1c(NC(=O)Cn2cnc3ccccc3c2=O)oc(-c2ccccc2)c1-c1ccccc1 | 4 | -11 | -5 | -1 | -55* | 0
CC1=NN(c2cccc(F)c2)C(=O)/C1=C/c1ccc(N(C)C)cc1 | -1 | -14 | -27 | -7 | -85* | 0
Oc1ccc(C[C@@H]2CNCCN2CCC23CC4CC(CC(C4)C2)C3)cc1 | 95* | 2 | 9 | 0 | 34 | 0
O=C(c1ccc(F)cc1)C1CCN(C(=S)NCC2CCCO2)CC1 (stereo unspecified) | 16 | 1 | -4 | 2 | -35* | 0
CCOc1ccccc1NC(=O)c1nnn(-c2ccc3c(c2)OCCO3)c1N | 6 | 1 | 8 | 4 | 10 | 0
Cc1nc2sccn2c(=O)c1S(=O)(=O)NCc1ccccc1Cl | 2 | -4 | 2 | -2 | 8 | 1
O=C(Nc1cc(Cl)ccc1-n1cncn1)c1cncc(Br)c1 | -2 | -10 | 11 | -5 | -45* | 0
O=C1c2ccccc2C(=O)N1CC(O)COc1ccc(Cl)cc1 (stereo unspecified) | 0 | -10 | 10 | 4 | -31* | -1
NC(=O)NC(=O)COC(=O)c1cccc(Br)c1 | . | . | . | -2 | . | .
O=C(CN(Cc1ccco1)S(=O)(=O)c1ccccc1)N1CCN(C(=O)c2cccs2)CC1 | . | . | . | 1 | . | .
CCC(CC)NC(=O)c1cccc(Cl)c1 | . | . | . | 9 | . | .
CC(=O)c1c(C)n(-c2ccccc2)c2ccc(O)cc12 | 0 | -6 | 4 | -1 | -38* | -1
CCOC(=O)NC(=O)/C(C#N)=C/c1ccc(N(C)C)cc1 | 31* | -5 | 13 | -1 | -26 | 10
CCCCCC1CCC(c2ccc(-c3ccc(CC)cn3)cc2)CC1C (stereo unspecified) | . | . | . | 0 | . | .
COc1ccc2oc(=O)c(-c3nc(-c4ccccc4C)no3)cc2c1 | . | . | . | -5 | . | .
CCOC(=O)c1cc(C)nc2c1c(=O)n(Cc1nc(-c3cc(C)ccc3C)oc1C)c(=O)n2C | . | . | . | -4 | . | .
COc1ccc(S(=O)(=O)NCC(=O)O)cc1OC | . | . | . | 3 | . | .
CN1CCC(N(C)CC(NC(=O)c2cccc(C(F)(F)F)c2)c2ccccc2)CC1 (stereo unspecified) | . | . | . | 5 | . | .
Cc1cccc(N2C(=O)CSC23CCCCC3)c1 | 2 | -8 | 1 | -7 | -34* | 0
Cc1cccc(-c2cc(C(=O)Nc3ccncc3)c3ccccc3n2)c1 | 0 | -7 | -1 | -4 | -41* | 0
SMILES | D1 ag | D1 PAM | TRHR enhancer | LDHA block | D1 antag | TRHR ag
O=C(COC(=O)C12CC3CC(CC(C3)C1)C2)Nc1nccs1 | 6 | 3 | -1 | -2 | -34* | 1
CN(CCOc1ccc(Br)cc1)CC(O)c1ccccc1 (stereo unspecified) | 1 | 7 | -12 | -15 | -6 | -1
CCCCCN1CC(=O)N2Cc3[nH]c4ccccc4c3C[C@H]2C1=O | 5 | -2 | 1 | -8 | -5 | 0
CCOc1ccccc1C(=O)OCc1ccc(C(N)=O)cc1 | . | . | . | 3 | . | .
COc1ccc2ccccc2c1CNC(C)c1ccccc1 (stereo unspecified) | 7 | -14 | -9 | -20 | 7 | 0
O=C(N=Nc1c(O)[nH]c2ccccc12)c1cc(-c2cccs2)[nH]n1 | 4 | -2 | -3 | -39* | 9 | 0
CC(C)CCn1c(N2CCC(C(N)=O)CC2)nc2c1c(=O)[nH]c(=O)n2C | 2 | -3 | 8 | -2 | -5 | 0
CN(C)CCC=C1c2ccccc2C=Cc2ccccc21 | 13 | -5 | 9 | 3 | -100* | 1
Cc1nc(-c2cc(C#N)c(Sc3cccc(C(F)(F)F)c3)nc2C)cs1 | 30* | -2 | -7 | -6 | -55* | 2
O=C(O)Cc1sc(N/N=C\c2ccncc2)nc1-c1ccccc1 | 31* | -7 | 1 | 0 | -4 | 23
CC(=O)Nc1cccc(C(=O)OCC(=O)NC(=O)Cc2ccccc2)c1 | 0 | 6 | -1 | -2 | -33* | 0
CC(=O)Nc1cc(C(N)=O)c(Cl)cc1Cl | 2 | -9 | -3 | 1 | -31* | 1
COc1ccc(C(=O)NC2CC2)cc1OC1CCN(Cc2cnn(C)c2C)CC1 | 0 | -9 | 7 | -10 | -27 | 1
Cc1ccc(-c2coc3cc4oc(=O)cc(-c5ccccc5)c4cc23)cc1 | . | . | . | -2 | . | .
N#Cc1c(-n2ncnc2-c2ccccc2C(F)(F)F)sc2c1CCCCC2 | 0 | -1 | -2 | -12 | -24 | 0
CCC1CCCCN1CC(C)(C)NS(=O)(=O)c1ccccc1 (stereo unspecified) | 2 | 5 | 0 | -18 | -44* | 0
Cc1ccc(Nc2nc(Cl)nc(NC(C)(C)C)n2)cc1 | 11 | -1 | -7 | 1 | -37* | 1
O=C(NCCCc1nc2ccccc2n1Cc1ccc(Cl)cc1)c1ccco1 | 81* | -2 | 8 | -7 | -31* | -1
Cc1ccc(-c2nc3ccsc3c(=O)o2)cc1 | -1 | 0 | 13 | 2 | -87* | 0
COc1ccc(CCNC(=O)c2ccc(N3C(=O)CCS3(=O)=O)cc2)cc1 | . | . | . | -4 | . | .
COc1cc2[nH]c(=S)n(C3CCCC3)c(=O)c2cc1OC | 0 | -5 | 4 | -3 | 3 | 1
